DUSP3 inh: VHR1 phosphatase inhibitors, primary screen, biochemical, absorbance, uHTS. hit rate 0.52% among 290,000. recombinant VHR phosphatase, pNPP absorbance. inhibition, % at 13.3 µM. AID 1654, 2009; in the data active = inhibition above about 50%
FBA Mtb inh: Mtb FBA enzyme inhibitors, primary screen, biochemical, fluorescence, strain H37Rv. Fructose-bisphosphate aldolase (Mycobacterium tuberculosis (strain ATCC 25618 / H37Rv)), …. purified M. tuberculosis FBA, fluorescence read-out. inhibition, % at 1 µM. hit rate 2.3% among 360,000; in the data active = inhibition above about 27%
Target sequence (P9WQA3 whole entry, looked up): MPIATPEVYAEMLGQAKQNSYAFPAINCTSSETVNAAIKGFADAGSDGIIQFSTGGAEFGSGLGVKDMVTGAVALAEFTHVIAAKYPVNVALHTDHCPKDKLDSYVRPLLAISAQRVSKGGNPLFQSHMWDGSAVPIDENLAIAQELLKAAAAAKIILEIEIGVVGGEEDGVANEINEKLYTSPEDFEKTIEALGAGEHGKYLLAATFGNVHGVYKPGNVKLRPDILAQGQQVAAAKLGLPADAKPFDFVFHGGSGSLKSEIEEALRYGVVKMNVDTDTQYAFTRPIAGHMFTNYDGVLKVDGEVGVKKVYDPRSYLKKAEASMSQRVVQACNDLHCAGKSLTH
RecA splice inh: Mtb RecA intein splicing inhibitors, primary screen, biochemical, fluorescence, HTS; cell-free RecA intein splicing; inhibition, % (no concentration beside the values); hit rate 0.75% among 290,000; AID 2221, 2009; in the data active = inhibition above about 30%
SARS 3CLpro inh: SARS-CoV 3CLpro protease inhibitors, primary screen, biochemical, quenched FRET. hit rate 0.14% among 290,000. Replicase polyprotein 1ab (Severe acute respiratory syndrome coronavirus), P0C6X7. AID 1706, 2009. recombinant SARS-CoV 3CLpro, quenched FRET peptide cleavage. inhibition, % at 6 µM; in the data active = inhibition above about 12%
GDH-TPI inh: GDH-TPI coupling enzyme inhibitors, primary screen, artefact control for M. tuberculosis FBA inhibitor project, biochemical, absorbance, full deck; GDH-TPI coupled enzyme counterscreen, NADH absorbance; AID 588335, 2011; hit rate 1.2% among 360,000; inhibition, % at 4.8 µM
CCHFV vOTU inh: CCHFV vOTU protease inhibitors, primary screen, biochemical, Pep-AMC substrate, fluorescence | inhibition, % at 11.5 µM | hit rate 0.55% among 370,000 | Crimean-Congo hemorrhagic fever virus L polyprotein viral ovarian tumor (vOTU) protease …
Numbers stand for hits; – = inactive; · = not tested or not shown; + = active, no number. Sampled rows, rich in hits. Any-hit rate of the full collection: about 4.7%. Rule as the data show it, unless noted: active = inhibition above about 30%; inactive = the rest.

SMILES | DUSP3 inh | FBA Mtb inh | RecA splice inh | SARS 3CLpro inh | GDH-TPI inh | CCHFV vOTU inh
CCOC(=O)c1sc(=S)n(C)c1NC(=O)c1cccc(Br)c1 | – | – | – | – | – | –
Cc1cc2c(nc1C)CCCN2S(=O)(=O)c1ccc(C(F)(F)F)cc1 | · | · | · | · | · | –
C=CCNC(=S)N/N=C/c1cn(C)c2ccccc12 | – | – | – | – | 32 | –
COc1ccc(NS(=O)(=O)c2cc3c(cc2C)N(C(C)=O)CCO3)cc1OC | – | – | – | – | – | –
CCOC(=O)CNC(=O)C(Cc1ccc2c(c1)OCO2)NC(C)=O (stereo unspecified) | · | · | · | · | · | –
CCC1Oc2ccc(C)cc2N(CC(=O)NCCCN2CCCCC2C)C1=O (stereo unspecified) | 58 | – | – | – | – | –
Cc1cc(OC(C)C(=O)NCc2cccnc2)c2c(C)c(C)c(=O)oc2c1 (stereo unspecified) | – | – | – | – | – | –
O=C(N/N=C/c1ccc([N+](=O)[O-])o1)c1cc(-c2ccncc2)nc2ccccc12 | – | – | – | – | 40 | –
O=C(/C=C/Nc1ccccc1C(=O)O)c1cccs1 | – | – | – | – | – | –
CCN(CC)CCNC(=O)C(C)c1nn(C)c(=O)c2ccccc12 (stereo unspecified) | – | – | – | – | – | –
CCOC(=O)CCCCCC(=O)Nc1ccc2c(c1)C(=O)N([C@H](C)CO)C[C@@H](C)[C@@H](CN(C)S(=O)(=O)c1ccc(C)cc1)OCCCC[C@H](C)O2 | · | · | · | · | · | –
COC(=O)[C@@H](Cc1c[nH]c2ccccc12)NC(=O)c1ccc2c(c1)OCO2 | 53 | – | – | – | – | –
CC1S/C(=N/N=C/c2cccc([N+](=O)[O-])c2)NC1=O (stereo unspecified) | – | – | – | – | – | –
CC(C)(C)c1[nH]nc2c1C(c1ccoc1)C(C#N)=C(N)O2 (stereo unspecified) | – | – | 56 | – | – | –
CCn1c(=N)c(S(=O)(=O)c2ccc(Cl)cc2)cc2c(=O)n3ccccc3nc21 | – | · | – | – | · | ·
CC(C)CNC(=O)CSc1nc2scc(-c3ccccc3)c2c(=O)[nH]1 | – | – | – | – | – | –
COc1ccc(/C=C/C(=O)O/N=C(\N)c2ccccc2)cc1OC | – | – | – | – | 40 | –
COc1ccc(/C(C)=N/N=C2/NC(=O)CC(C(=O)O)S2)cc1F (stereo unspecified) | – | – | – | – | 52 | –
Cc1ccc(C#N)c(SCCN2CCCCC2)n1 | 52.0 | – | – | – | – | –
COc1cccc(C2=NOC(C(=O)N3CCc4ccccc4C3)C2)c1 (stereo unspecified) | 55 | – | – | – | – | –
COc1ccc(N(CC(=O)N2CCc3ccccc32)S(=O)(=O)c2c(C)nn(C)c2C)cc1 | – | – | – | – | – | –
COc1cc(/C=C/c2nc3ccccc3c(=O)[nH]2)cc(Cl)c1O | 58 | – | · | – | – | –
Cc1cc2[nH]c(=O)c(=O)[nH]c2cc1S(=O)(=O)Nc1cccc(C)c1C | – | – | – | – | – | –
CCCN(CC1CC1)c1cc2c(c3c1ccn3C)C1CCC2O1 (stereo unspecified) | · | – | · | · | · | –
COc1ccc(C2CC(c3cccs3)n3nc(N)nc3N2)cc1 (stereo unspecified) | – | 135 | – | – | – | –
SMILES | DUSP3 inh | FBA Mtb inh | RecA splice inh | SARS 3CLpro inh | GDH-TPI inh | CCHFV vOTU inh
Cc1cccc(-c2oc3ccc(-c4ccc5c(c4)OCO5)cc3c2C(=O)OCc2ccc(O)cc2)c1 | – | – | – | – | – | –
c1cncc(Nc2c3ccccc3nc3ccccc23)c1 | – | 40.2 | – | – | – | –
O=C1NN(c2cccc(Br)c2)C(=O)/C1=C/c1ccc(-c2cc([N+](=O)[O-])ccc2O)o1 | 91 | – | – | – | – | ·
CSc1nnc(-c2ccccc2SC)o1 | – | – | – | – | – | –
Cc1c(C(=O)N/N=C/c2ccc(O)cc2)sc(=S)n1C | – | – | – | – | 43 | –
CCOc1cc(-c2nc3ccccc3s2)ccc1O | – | + | – | – | – | –

Screening results: PubChem BioAssay, several laboratories
